Data reported in PubChem BioAssay (NCATS).
Calls of active or inactive are those of the source. The call rests on the fitted dose curve; in most records, active means well fitted curve in the direction sought with a large enough effect; inactive means no such curve, though single readings can be large or run the other way.

test: qHTS for small molecule inhibitors of Yes1 kinase: Counter Assay (AID 686950); settings: series mostly up to 76.9 µM;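 further: no kinase present so only ADP-Glo detection of a fixed ADP amount is tested; luminescence from ADP-Glo reporting ADP in a fixed ATP and ADP mixture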
Outline: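 Luminescence read-out from ADP-Glo quantifies a fixed ADP amount (0.02 mM ADP with 0.08 mM ATP) after 60 min at room temperature; signal is normalized between DMSO wells with ATP/ADP and with 0.1 mM ATP alone.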

| SMILES | outcome |
| --- | --- |
| Fc1cccc(COc2ccc(Nc3ncnc4sc(-c5cccs5)cc34)cc2Cl)c1 | inactive |
| c1cc(-c2cnn3nc(N4CCOCC4)ccc23)nc(NC2CC2)n1 | inactive |
| Nc1nccc(-c2c(-c3ccc(F)cc3)nn3cc(C(F)(F)F)ccc23)n1 | inactive |
| COc1cc(C)c(NC(=O)CN(C)C)cc1Nc1nc(Nc2cccc(F)c2C(N)=O)c2cc[nH]c2n1 | inactive |
| CCCN1CCCC(c2ccc(Nc3nc(Nc4cc(F)ccc4C(N)=O)c4cc[nH]c4n3)c(OC)c2)C1 (centres undefined) | inactive |
| CC(Oc1cc(-n2cnc3ccc(OCC(O)CO)cc32)sc1C(N)=O)c1ccccc1Cl (centres undefined) | inactive |
| Fc1ccc(-c2ncn(C3CCNCC3)c2-c2ccnc(Oc3ccc4c(c3)OCO4)n2)cc1 | inactive |
| CN(C)CCCNc1nccc(-c2c(-c3ccc(F)cc3)nn3cc(C(F)(F)F)ccc23)n1 | inactive |
| COc1cc(N2CCN(C(C)C)CC2)ccc1Nc1nc(Nc2ccc(F)cc2C(N)=O)c2cc[nH]c2n1 | inactive |
| NC(=O)c1sc(-n2cnc3ccc(C(F)(F)F)cc32)cc1OCc1ccccc1Br | inactive |
| CS(=O)(=O)CCNCc1nc(-c2ccc3ncnc(Nc4ccc(OCc5cccc(C(F)(F)F)c5)cc4)c3c2)cs1 | inactive |
| CCOc1nccc2c1nc(-c1nonc1N)n2CC | inactive |
| CN1CCN(CCCNc2nc3ccc(Oc4ccc(NC(=O)Nc5cc(C(F)(F)F)ccc5F)cc4)cc3[nH]2)CC1 | inactive |
| Cc1cccc(Nc2ncc(-c3ccccc3)o2)c1 | inactive |
| CCCN1CCC(Oc2cc(Nc3nc(Nc4cccc(F)c4C(N)=O)c4cc[nH]c4n3)c(OC)cc2Cl)CC1 | inactive |
| O=S(=O)(CCOCc1ccc(-c2ccc3ncnc(Nc4ccc(OCc5cccc(F)c5)c(Cl)c4)c3c2)o1)c1ccccc1 | inactive |
| Fc1ccc(-c2ncn(C3CCNCC3)c2-c2ccnc(Oc3ccccc3)n2)cc1 | inactive |
| Cc1nnc(-c2ccc(C)c(-c3ccc(C(=O)Nc4cccc(C#N)c4)cc3)c2)o1 | inactive |
| COc1cc(N2CCN(C(C)C)CC2)ccc1Nc1nc(Nc2cccc3ncccc23)c2cc[nH]c2n1 | inactive |
| CC(=Nc1ccc(S(N)(=O)=O)cc1)c1c(O)[nH]c2ccccc12 | inactive |

| SMILES | outcome |
| --- | --- |
| CNC(=O)c1cncc(C=Cc2c(C)cccc2C)c1 | inactive |
| COc1cccc(-n2ncc3c(NN=Cc4ccncc4)ncnc32)c1 | inactive |
| CC(C)COC(=O)c1ccc2[nH]c(O)c(C=Nc3ccc(S(N)(=O)=O)cc3)c2c1 | inactive |
| NS(=O)(=O)c1ccc(-c2cc3ccncc3cc2OCc2ccccc2)cc1 | inactive |
| CCn1c(-c2nonc2N)nc2c(C#CC(C)(C)O)ncc(OCC3CCCN3)c21 (centres undefined) | inactive |
| COc1cc(C=NNc2ncnc3c2cnn3Cc2ccccc2)ccc1O | inactive |
| Fc1ccc(-c2ncn(C3CCNCC3)c2-c2ccnc(Oc3cccc(C(F)(F)F)c3)n2)cc1 | inactive |
| Cc1ccc2[nH]c(O)c(N=Nc3ccc(S(N)(=O)=O)cc3)c2c1 | inactive |
| OCCCNc1nccc(-c2c(-c3ccc(F)cc3)nn3cc(C(F)(F)F)ccc23)n1 | inactive |
| N#Cc1cccc(Nc2nccc(-c3cnn4ncccc34)n2)c1 | inactive |
| Cc1cc(O)cc(C)c1C=Cc1cncc(C(=O)N(C)C)c1 | inactive |
| Fc1ccc(-c2ncn(C3CCNCC3)c2-c2ccnc(Oc3cccc(F)c3)n2)cc1 | inactive |
| COc1cc(C=NNc2ncnc3[nH]ncc23)ccc1O | inactive |
| CCN1CCC(C(=O)Nc2n[nH]c3nnc(-c4cccc(F)c4F)cc23)CC1 | inactive |
| Fc1cccc(COc2ccc(Nc3ncnc4cc(-c5ccc[nH]5)sc34)cc2Cl)c1 | inactive |
| Cc1ccc2c(-c3ccnc(Nc4ccccc4)n3)c(-c3ccc(F)cc3)nn2n1 | inactive |
| ON=C1CCc2cc(-c3nc(C4CCNCC4)[nH]c3-c3ccncc3)ccc21 | inactive |
| Clc1ccc(CNc2nccc(-c3cnn4ncccc34)n2)cc1 | inactive |
| Cc1ccc(C(=O)NC2CC2)cc1-c1ccc2[nH]ncc2c1 | inactive |
